# From PubChem BioAssay (EPA / NIEHS)
# Results filed as inconclusive are left out. Active and inactive are the calls of the source. How the source made its calls, unless noted: active means hit-call score of the fitted dose curve at least 0.9, where 1 is the maximum; inactive means score below 0.9.
# What was measured:
# [1] = biological target: Glucocorticoid receptor (Homo sapiens) (UniProt P04150); assay: ATG_GR_TRANS: Attagene TRANS-FACTORIAL HepG2 Assay for human Glucocorticoid Receptor (GR) (AID 2282978; active means hit-call score of the fitted dose curve at least 0.9, where 1 is the maximum;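 further: activators score as hits since higher reporter transcript over DMSO is fitted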); conditions: HepG2 Attagene TRANS GR reporter, mRNA transcription
# In short: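 Transient MRTU transfection of HepG2 (GAL4-UAS reporters, exogenous NR-GAL4 chimeras), 24 h dosing. Readout: reporter transcript via RT-PCR + capillary electrophoresis fluorescence. Positive direction vs DMSO baseline.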
# [2] = biological target: Bile acid receptor (Homo sapiens) (UniProt Q96RI1); assay: ATG_FXR_TRANS: Attagene TRANS-FACTORIAL HepG2 Assay for Farnesoid X Receptor (FXR) (AID 2282979; active means hit-call score of the fitted dose curve at least 0.9, where 1 is the maximum;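 further: hits raise reporter mRNA above DMSO so AC50 marks FXR activation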); conditions: HepG2 Attagene TRANS FXR-GAL4 reporter transcription
# In short: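 After 24 h chemical treatment of transfected HepG2 cells, GAL4-UAS reporter transcripts driven by an exogenous FXR-GAL4 fusion were measured by RT-PCR and capillary electrophoresis. Increases over DMSO were fitted.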
# [3] = biological target: Hepatocyte nuclear factor 4-alpha (Homo sapiens) (UniProt P41235); assay: ATG_HNF4a_TRANS: Attagene TRANS-FACTORIAL HepG2 Assay for human Hepatocyte Nuclear Factor 4 alpha (HNF4a) (AID 2282982; active means hit-call score of the fitted dose curve at least 0.9, where 1 is the maximum); conditions: HepG2 HNF4a transactivation reporter, mRNA readout
# In short: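 Gain-of-signal mRNA induction, relative to DMSO vehicle, was read after 24 h compound treatment of HepG2 cells bearing transfected GAL4-UAS reporters. Detection used RT-PCR, 6-FAM primer extension and capillary electrophoresis.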
# [4] = ATG_M_06_TRANS: Attagene TRANS-FACTORIAL HepG2 Assay for M06 Transcription Factor (Internal Marker) (AID 2282983; active means hit-call score of the fitted dose curve at least 0.9, where 1 is the maximum); conditions: HepG2 Attagene TRANS M06 internal marker reporter
# In short: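 Internal-marker background readout from a multiplexed TRANS reporter system in HepG2; 24 h dosing; mRNA induction quantified by RT-PCR plus capillary electrophoresis fluorescence; DMSO as negative control and baseline.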
# [5] = biological target: Transcriptional activator Myb (Homo sapiens) (UniProt P10242); assay: ATG_Myb_CIS: Attagene CIS-FACTORIAL HepG2 Assay for human Myeloblastosis (Myb) Proto-Oncogene Transcription Factor (AID 2282986); conditions: HepG2 Attagene CIS-FACTORIAL Myb reporter transcription; actives raise or lower the signal
# In short: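 HepG2, transient MRTU transfection (cis-element promoters, endogenous TF activity), 24 h compound exposure. Readout: reporter mRNA via RT-PCR, 6-FAM labeling, HpaI digest, capillary electrophoresis. Gain/loss fit vs DMSO.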
# [6] = biological target: Nuclear respiratory factor 1 (Homo sapiens) (UniProt Q16656); assay: ATG_NRF1_CIS: Attagene CIS-FACTORIAL HepG2 Assay for human Nuclear Respiratory Factor 1 (NRF1) Orphan Gene (AID 2282987); conditions: HepG2 NRF1 cis-element reporter, Attagene multiplex; actives raise or lower the signal
# In short: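 Endogenous NRF1-driven reporter transcription measured in transiently transfected human HepG2 liver cells. Readout: reporter mRNA by RT-PCR and capillary electrophoresis with fluorescence detection, 24 h post-dosing. Gain or loss of signal fitted relative to DMSO baseline.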
# [7] = ATG_NFI_CIS: Attagene CIS-FACTORIAL HepG2 Assay for human Nuclear Factor I (NFI) (AID 2282989); conditions: HepG2 cis-regulatory reporter, NFI response element transcription; actives raise or lower the signal
# In short: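 Transfected HepG2 liver cells, exposed 24 h, supplied total RNA for oligo(dT) reverse transcription and reporter-specific PCR. Labelled, HpaI-cut fragments were sized by capillary electrophoresis; DMSO set the baseline for bidirectional fitting.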
# [8] = biological target: Myc proto-oncogene protein (Homo sapiens) (UniProt P01106); assay: ATG_Myc_CIS: Attagene CIS-FACTORIAL HepG2 Assay for human Myelocytomatosis (Myc) Proto-Oncogene Transcription Factor (AID 2282990); conditions: HepG2, Attagene cis-reporter transcription factor activity; actives raise or lower the signal
# In short: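 Transiently transfected HepG2 cells bearing cis-promoter reporter units for endogenous transcription factors; 24 h exposure. Reporter mRNA measured by RT-PCR, 6-FAM primer extension, HpaI cut and capillary electrophoresis; bidirectional fit relative to DMSO.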
# [9] = ATG_NF_kB_CIS: Attagene CIS-FACTORIAL HepG2 Assay for human Nuclear Factor Kappa B (NF-kB) (AID 2282991); conditions: HepG2 Attagene cis-factorial NF-kB reporter mRNA; actives raise or lower the signal
# In short: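 Read-out: reporter transcript levels quantified by RT-PCR plus capillary electrophoresis of 6-FAM-labelled, HpaI-cut fragments. Transfected HepG2 cells, 24 h compound exposure, endogenous NF-kB-driven cis element; gain or loss scored versus DMSO.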
# [10] = ATG_NRF2_ARE_CIS: Attagene CIS-FACTORIAL HepG2 Assay for human Nuclear Factor Erythroid 2 Related Factor 2 (NFR2) response to Antioxidant Response Elements (ARE) (AID 2282992); conditions: HepG2 Attagene ARE/NRF2 reporter, transcription factor activity; actives raise or lower the signal
# In short: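 HepG2 cells transiently transfected with multiplexed cis-element reporter constructs, 24 h after chemical dosing; reporter mRNA quantified by RT-PCR, fluorescent primer extension, HpaI digestion and capillary electrophoresis. Bidirectional fit relative to DMSO.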
# [11] = ATG_Oct_MLP_CIS: Attagene CIS-FACTORIAL HepG2 Assay for human Octamer-Binding Transcription Factor (Oct) (AID 2282993); conditions: HepG2 Attagene cis-factorial Oct reporter, mRNA; actives raise or lower the signal
# In short: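 Using HepG2 cells bearing transfected cis-reporter constructs, mRNA induction was read after 24 h by fluorescent RT-PCR and capillary electrophoresis, with DMSO defining baseline for gain- or loss-of-signal fits.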
# [12] = biological target: Cellular tumor antigen p53 (Homo sapiens) (UniProt P04637); assay: ATG_p53_CIS: Attagene CIS-FACTORIAL HepG2 Assay for human p53 Transcription Factor (AID 2282994); conditions: HepG2 p53 cis-element reporter, Attagene mRNA; actives raise or lower the signal
# In short: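 HepG2 cells transiently transfected with cis-regulated multiple reporter transcription units, dosed 24 h. Reporter mRNA measured by RT-PCR, 6-FAM primer extension, HpaI digestion and capillary electrophoresis; bidirectional fit relative to DMSO.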
# [13] = BSK_3C_TissueFactor: BioMAP Diversity Plus: 3C Assay for Tissue Factor Biomarker Activity (AID 2282997); conditions: BioMAP 3C HUVEC, tissue factor biomarker readout; actives raise or lower the signal
# In short: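 Endothelial monolayers (human umbilical vein, primary) are dosed, incubated 24 h, and assayed for Tissue Factor by ELISA; DMSO serves as negative control for bidirectional fitting.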
# [14] = BSK_3C_uPAR: BioMAP Diversity Plus: 3C Assay for Urokinase-type plasminogen activator receptor (uPAR) Biomarker Activity (AID 2282998); conditions: BioMAP 3C HUVEC, uPAR biomarker ELISA; actives raise or lower the signal
# In short: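 In this endothelial cell-based assay, human umbilical vein primary cells were treated with chemicals and harvested at 24 h. uPAR was quantified using ELISA, with gains or losses fitted relative to DMSO controls.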
# [15] = BSK_3C_VCAM1: BioMAP Diversity Plus: 3C Assay for Vascular cell adhesion molecule 1 (VCAM1) Biomarker Activity (AID 2282999); conditions: BioMAP 3C HUVEC, VCAM1 ELISA, cytokine-stimulated; actives raise or lower the signal
# In short: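 Human umbilical vein endothelial cells (3C system), biomarker read by ELISA 24 h after dosing; bidirectional fit against DMSO baseline. Cytotoxicity tracked by SRB total-protein staining in parallel cultures at biomarker time.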
# [16] = biological target: Estrogen-related receptor gamma (Homo sapiens) (UniProt P62508); assay: ATG_ERRg_TRANS: Attagene TRANS-FACTORIAL HepG2 Assay for human Estrogen-Related Receptor gamma (ERRg) (AID 2282977; active means hit-call score of the fitted dose curve at least 0.9, where 1 is the maximum;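 further: hits increase reporter signal over DMSO so potencies reflect activators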); conditions: HepG2 Attagene TRANS reporter, ERRg transactivation
# In short: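 Transient HepG2 transfectants, 24 h compound exposure, GAL4-UAS reporter mRNA by RT-PCR/6-FAM labelling/capillary electrophoresis; positive direction vs DMSO.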
# [17] = ATG_M_32_TRANS: Attagene TRANS-FACTORIAL HepG2 Assay for M32 Transcription Factor (Internal Marker) (AID 2282984; active means hit-call score of the fitted dose curve at least 0.9, where 1 is the maximum;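 further: transcript level of a background control reporter unit measured by RT-PCR and capillary electrophoresis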); conditions: HepG2 Attagene TRANS M32 internal marker reporter
# In short: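 Capillary electrophoresis of 6-FAM-labelled reporter fragments gives the signal; data fitted for gain over DMSO negative control. Source: HepG2 cells bearing transient multiple reporter transcription units, 24 h exposure.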
# [18] = biological target: Nuclear receptor subfamily 4 group A member 2 (Homo sapiens) (UniProt P43354); assay: ATG_NURR1_TRANS: Attagene TRANS-FACTORIAL HepG2 Assay for human Nuclear Receptor Related Protein 1 (NURR1) (AID 2282985; active means hit-call score of the fitted dose curve at least 0.9, where 1 is the maximum); conditions: HepG2 Attagene TRANS reporter, mRNA readout
# In short: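 HepG2 / transient MRTU transfection / 24 h compound exposure / RT-PCR + CE fluorescence of reporter mRNA / gain-of-signal vs DMSO.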
# [19] = biological target: Oxysterols receptor LXR-beta (Homo sapiens) (UniProt P55055); assay: ATG_LXRb_TRANS: Attagene TRANS-FACTORIAL HepG2 Assay for human Liver X Receptor beta (LXRb) (AID 2282981; active means hit-call score of the fitted dose curve at least 0.9, where 1 is the maximum); conditions: HepG2 Attagene TRANS GAL4-LXRb reporter, mRNA
# In short: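 Gain-of-signal mRNA reporter endpoint, DMSO as negative control. Transiently transfected HepG2 cells carrying the NR-Gal4 chimera and GAL4-UAS reporter units were treated 24 h; transcripts quantified by RT-PCR and capillary electrophoresis fluorescence.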
# [20] = biological target: Oxysterols receptor LXR-alpha (Homo sapiens) (UniProt Q13133); assay: ATG_LXRa_TRANS: Attagene TRANS-FACTORIAL HepG2 Assay for human Liver X Receptor alpha (LXRa) (AID 2282980; active means hit-call score of the fitted dose curve at least 0.9, where 1 is the maximum); conditions: HepG2 Attagene TRANS reporter, LXRa transactivation
# In short: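 In this multiplexed TRANS system, compounds act on HepG2 cells carrying GAL4-UAS reporter units and a receptor-GAL4 fusion for 24 h. Induced reporter RNA is amplified, fluorescently labelled and sized by capillary electrophoresis, with DMSO as baseline.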
# Chain of Nuclear receptor subfamily 4 group A member 2 (Homo sapiens) (P43354 whole entry, looked up): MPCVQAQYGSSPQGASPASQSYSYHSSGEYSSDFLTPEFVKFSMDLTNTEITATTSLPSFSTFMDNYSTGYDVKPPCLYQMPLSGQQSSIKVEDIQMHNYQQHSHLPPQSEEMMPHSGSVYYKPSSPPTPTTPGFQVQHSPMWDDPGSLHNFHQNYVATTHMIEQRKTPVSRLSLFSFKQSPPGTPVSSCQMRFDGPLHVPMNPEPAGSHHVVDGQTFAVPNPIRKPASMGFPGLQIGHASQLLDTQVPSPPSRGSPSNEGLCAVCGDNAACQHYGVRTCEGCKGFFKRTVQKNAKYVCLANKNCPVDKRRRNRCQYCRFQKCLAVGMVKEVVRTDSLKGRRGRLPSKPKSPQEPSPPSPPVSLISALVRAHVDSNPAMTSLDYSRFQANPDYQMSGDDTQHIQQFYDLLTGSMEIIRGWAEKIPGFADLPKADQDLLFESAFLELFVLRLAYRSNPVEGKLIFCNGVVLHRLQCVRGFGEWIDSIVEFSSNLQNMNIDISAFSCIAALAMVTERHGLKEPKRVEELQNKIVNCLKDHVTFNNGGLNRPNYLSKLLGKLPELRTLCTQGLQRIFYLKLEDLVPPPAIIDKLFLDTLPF
# Chain of Bile acid receptor (Homo sapiens) (Q96RI1 whole entry, looked up, the tested form may be a part): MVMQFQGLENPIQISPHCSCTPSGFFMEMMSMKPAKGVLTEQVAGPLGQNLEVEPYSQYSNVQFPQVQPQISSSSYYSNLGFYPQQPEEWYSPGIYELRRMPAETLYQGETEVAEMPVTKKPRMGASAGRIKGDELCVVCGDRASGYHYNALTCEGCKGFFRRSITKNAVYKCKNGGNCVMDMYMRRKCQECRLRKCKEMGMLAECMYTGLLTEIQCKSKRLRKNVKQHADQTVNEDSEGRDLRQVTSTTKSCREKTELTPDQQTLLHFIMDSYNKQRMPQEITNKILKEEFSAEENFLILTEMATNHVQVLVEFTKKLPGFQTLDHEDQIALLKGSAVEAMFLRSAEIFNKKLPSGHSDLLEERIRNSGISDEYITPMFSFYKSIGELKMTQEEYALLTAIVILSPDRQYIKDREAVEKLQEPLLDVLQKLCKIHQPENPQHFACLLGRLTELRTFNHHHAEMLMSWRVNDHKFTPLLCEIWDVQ
# Chain of Estrogen-related receptor gamma (Homo sapiens) (P62508 whole entry, looked up, the tested form may be a part): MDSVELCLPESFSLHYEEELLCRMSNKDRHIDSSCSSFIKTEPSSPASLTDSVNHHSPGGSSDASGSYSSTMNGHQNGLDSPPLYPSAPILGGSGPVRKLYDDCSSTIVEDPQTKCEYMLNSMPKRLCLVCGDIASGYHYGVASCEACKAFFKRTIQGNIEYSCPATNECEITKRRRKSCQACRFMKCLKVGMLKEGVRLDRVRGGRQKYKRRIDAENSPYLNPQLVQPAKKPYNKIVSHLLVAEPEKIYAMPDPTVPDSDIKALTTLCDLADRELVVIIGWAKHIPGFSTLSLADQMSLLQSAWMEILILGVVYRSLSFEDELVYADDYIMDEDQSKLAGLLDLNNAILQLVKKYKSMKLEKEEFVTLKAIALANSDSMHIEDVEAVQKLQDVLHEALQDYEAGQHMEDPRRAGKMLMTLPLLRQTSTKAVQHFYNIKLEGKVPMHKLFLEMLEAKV
# Chain of Myc proto-oncogene protein (Homo sapiens) (P01106 whole entry, looked up): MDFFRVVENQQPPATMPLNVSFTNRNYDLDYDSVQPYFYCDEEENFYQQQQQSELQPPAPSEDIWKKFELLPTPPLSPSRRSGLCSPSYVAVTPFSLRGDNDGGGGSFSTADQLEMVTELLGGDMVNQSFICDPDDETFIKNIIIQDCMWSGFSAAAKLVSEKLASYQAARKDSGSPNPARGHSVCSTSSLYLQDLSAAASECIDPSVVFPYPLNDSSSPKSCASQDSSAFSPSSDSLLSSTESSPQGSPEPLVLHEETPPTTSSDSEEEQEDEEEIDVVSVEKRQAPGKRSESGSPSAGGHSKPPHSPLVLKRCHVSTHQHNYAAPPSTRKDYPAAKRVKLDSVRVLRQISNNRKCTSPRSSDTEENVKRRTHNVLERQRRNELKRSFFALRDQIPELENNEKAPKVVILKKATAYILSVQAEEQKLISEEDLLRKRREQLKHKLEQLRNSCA
# Chain of Transcriptional activator Myb (Homo sapiens) (P10242 whole entry, looked up): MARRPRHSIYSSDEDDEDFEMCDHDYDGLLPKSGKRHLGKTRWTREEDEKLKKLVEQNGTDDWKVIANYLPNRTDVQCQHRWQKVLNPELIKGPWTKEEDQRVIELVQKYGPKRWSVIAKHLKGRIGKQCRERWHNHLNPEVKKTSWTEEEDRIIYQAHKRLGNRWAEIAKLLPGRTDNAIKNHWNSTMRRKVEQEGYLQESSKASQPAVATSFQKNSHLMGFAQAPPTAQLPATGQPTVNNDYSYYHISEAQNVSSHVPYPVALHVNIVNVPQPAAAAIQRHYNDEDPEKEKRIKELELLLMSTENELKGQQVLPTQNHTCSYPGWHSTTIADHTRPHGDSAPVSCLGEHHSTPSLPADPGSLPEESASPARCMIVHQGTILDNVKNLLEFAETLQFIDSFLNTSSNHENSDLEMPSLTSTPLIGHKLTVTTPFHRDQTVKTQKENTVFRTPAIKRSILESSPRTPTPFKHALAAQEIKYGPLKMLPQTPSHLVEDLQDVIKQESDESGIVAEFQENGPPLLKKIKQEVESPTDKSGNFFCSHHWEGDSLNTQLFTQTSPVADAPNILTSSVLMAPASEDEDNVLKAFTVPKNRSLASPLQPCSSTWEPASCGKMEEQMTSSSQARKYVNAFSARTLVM
# Chain of Hepatocyte nuclear factor 4-alpha (Homo sapiens) (P41235 whole entry, looked up, the tested form may be a part): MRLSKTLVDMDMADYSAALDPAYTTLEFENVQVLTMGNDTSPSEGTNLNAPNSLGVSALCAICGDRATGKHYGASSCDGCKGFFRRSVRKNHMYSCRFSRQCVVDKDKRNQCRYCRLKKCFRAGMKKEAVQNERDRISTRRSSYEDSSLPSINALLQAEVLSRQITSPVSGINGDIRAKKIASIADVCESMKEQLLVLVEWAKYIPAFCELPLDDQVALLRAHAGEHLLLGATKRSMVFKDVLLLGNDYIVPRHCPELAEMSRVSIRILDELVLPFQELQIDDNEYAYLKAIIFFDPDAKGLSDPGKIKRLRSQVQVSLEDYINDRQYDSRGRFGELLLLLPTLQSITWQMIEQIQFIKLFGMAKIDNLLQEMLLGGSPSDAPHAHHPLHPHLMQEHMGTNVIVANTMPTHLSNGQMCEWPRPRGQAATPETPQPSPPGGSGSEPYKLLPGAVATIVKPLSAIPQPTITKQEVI
# Chain of Oxysterols receptor LXR-beta (Homo sapiens) (P55055 whole entry, looked up, the tested form may be a part): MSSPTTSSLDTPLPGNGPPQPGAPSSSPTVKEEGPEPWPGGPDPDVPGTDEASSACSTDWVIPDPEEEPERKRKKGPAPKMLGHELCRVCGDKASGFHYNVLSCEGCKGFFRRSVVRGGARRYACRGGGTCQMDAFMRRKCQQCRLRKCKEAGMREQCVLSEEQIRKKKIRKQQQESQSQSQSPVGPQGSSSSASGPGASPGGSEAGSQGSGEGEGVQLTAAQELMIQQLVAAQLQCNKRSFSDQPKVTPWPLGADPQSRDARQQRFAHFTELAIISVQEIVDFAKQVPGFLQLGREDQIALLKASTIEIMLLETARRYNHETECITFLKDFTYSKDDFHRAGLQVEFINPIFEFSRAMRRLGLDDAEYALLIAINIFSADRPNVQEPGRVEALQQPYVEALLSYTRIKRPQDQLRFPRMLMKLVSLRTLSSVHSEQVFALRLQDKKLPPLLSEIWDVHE
# Chain of Nuclear respiratory factor 1 (Homo sapiens) (Q16656 whole entry, looked up): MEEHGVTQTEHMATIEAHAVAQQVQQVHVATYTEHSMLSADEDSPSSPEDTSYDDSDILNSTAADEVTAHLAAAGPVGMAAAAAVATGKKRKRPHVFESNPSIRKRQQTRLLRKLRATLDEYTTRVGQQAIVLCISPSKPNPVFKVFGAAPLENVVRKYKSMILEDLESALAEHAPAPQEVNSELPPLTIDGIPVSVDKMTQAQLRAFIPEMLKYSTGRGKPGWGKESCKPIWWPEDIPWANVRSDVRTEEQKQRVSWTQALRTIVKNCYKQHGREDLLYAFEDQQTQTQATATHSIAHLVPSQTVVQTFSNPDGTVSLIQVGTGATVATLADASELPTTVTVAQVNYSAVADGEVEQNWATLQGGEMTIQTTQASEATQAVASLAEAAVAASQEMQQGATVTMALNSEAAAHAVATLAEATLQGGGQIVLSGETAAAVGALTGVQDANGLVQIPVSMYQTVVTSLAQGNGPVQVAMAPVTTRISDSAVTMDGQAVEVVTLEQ
# Chain of Cellular tumor antigen p53 (Homo sapiens) (P04637 whole entry, looked up): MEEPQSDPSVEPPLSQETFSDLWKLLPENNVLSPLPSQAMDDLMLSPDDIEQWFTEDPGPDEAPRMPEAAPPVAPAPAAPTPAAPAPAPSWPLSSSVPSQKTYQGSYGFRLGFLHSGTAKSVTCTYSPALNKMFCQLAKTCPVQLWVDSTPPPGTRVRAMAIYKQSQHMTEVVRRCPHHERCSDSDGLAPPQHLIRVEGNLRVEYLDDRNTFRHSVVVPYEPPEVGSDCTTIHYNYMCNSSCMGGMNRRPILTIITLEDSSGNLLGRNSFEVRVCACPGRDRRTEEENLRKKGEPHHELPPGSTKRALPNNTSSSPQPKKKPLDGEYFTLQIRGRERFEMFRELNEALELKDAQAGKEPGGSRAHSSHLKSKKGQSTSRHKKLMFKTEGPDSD
# Chain of Oxysterols receptor LXR-alpha (Homo sapiens) (Q13133 whole entry, looked up, the tested form may be a part): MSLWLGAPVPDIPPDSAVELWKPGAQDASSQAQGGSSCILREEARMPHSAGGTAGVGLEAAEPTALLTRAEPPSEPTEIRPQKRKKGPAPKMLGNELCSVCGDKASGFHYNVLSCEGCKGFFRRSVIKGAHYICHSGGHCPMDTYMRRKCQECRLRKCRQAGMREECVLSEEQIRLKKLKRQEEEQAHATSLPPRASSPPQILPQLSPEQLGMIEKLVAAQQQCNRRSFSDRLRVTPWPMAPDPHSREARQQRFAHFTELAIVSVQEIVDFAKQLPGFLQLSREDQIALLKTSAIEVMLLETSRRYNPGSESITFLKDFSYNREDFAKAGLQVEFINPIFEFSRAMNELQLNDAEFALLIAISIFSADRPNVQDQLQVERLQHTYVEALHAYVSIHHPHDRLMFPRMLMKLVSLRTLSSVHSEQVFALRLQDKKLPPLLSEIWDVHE
compound,measurement,setting,value
Cc1cccc(C)c1N,outcome,[1],inactive
same,outcome,[2],inactive
same,outcome,[3],inactive
same,outcome,[4],inactive
same,outcome,[5],inactive
same,outcome,[6],inactive
same,outcome,[7],inactive
same,outcome,[8],inactive
same,outcome,[9],inactive
same,outcome,[10],inactive
same,outcome,[11],inactive
same,outcome,[12],inactive
same,outcome,[13],inactive
same,outcome,[14],inactive
same,outcome,[15],inactive
CCC(C)(CC)c1cc(NC(=O)c2c(OC)cccc2OC)on1,outcome,[16],inactive
same,outcome,[3],inactive
same,outcome,[17],inactive
same,outcome,[18],inactive
same,outcome,[5],inactive
same,outcome,[6],inactive
same,outcome,[7],inactive
same,outcome,[8],inactive
same,outcome,[9],inactive
same,AC50,[10],0.289 µM (active)
same,outcome,[13],inactive
same,outcome,[14],inactive
same,outcome,[15],inactive
CN(C)CCO,outcome,[16],inactive
same,outcome,[1],inactive
same,outcome,[19],inactive
same,outcome,[3],inactive
same,outcome,[4],inactive
same,outcome,[17],inactive
same,outcome,[18],inactive
same,outcome,[5],inactive
same,outcome,[6],inactive
same,outcome,[7],inactive
same,outcome,[8],inactive
same,outcome,[9],inactive
same,outcome,[10],inactive
same,outcome,[11],inactive
same,outcome,[12],inactive
same,outcome,[13],inactive
same,outcome,[14],inactive
same,outcome,[15],inactive
O=C(N[C@H]1CN2CCC1CC2)c1cc2ccoc2cn1,outcome,[1],inactive
same,outcome,[20],inactive
same,outcome,[19],inactive
same,outcome,[3],inactive
same,outcome,[4],inactive
same,outcome,[17],inactive
same,outcome,[5],inactive
same,outcome,[6],inactive
same,outcome,[7],inactive
same,outcome,[8],inactive
same,outcome,[9],inactive
same,outcome,[10],inactive
same,outcome,[12],inactive
same,outcome,[13],inactive
same,outcome,[14],inactive
same,outcome,[15],inactive
ClC1=C(Cl)[C@]2(Cl)[C@@H]3[C@H]4C[C@H]([C@@H]5O[C@H]45)[C@@H]3[C@@]1(Cl)C2(Cl)Cl,outcome,[16],inactive
same,outcome,[1],inactive
same,outcome,[17],inactive
same,outcome,[18],inactive
same,outcome,[5],inactive
same,outcome,[6],inactive
same,outcome,[7],inactive
same,outcome,[8],inactive
same,outcome,[9],inactive
same,outcome,[10],inactive
same,outcome,[12],inactive
same,outcome,[13],inactive
same,outcome,[14],inactive
same,outcome,[15],inactive
COc1ccc(O)c(C(C)(C)C)c1,outcome,[1],inactive
same,outcome,[2],inactive
same,outcome,[4],inactive
same,outcome,[17],inactive
same,outcome,[5],inactive
same,outcome,[6],inactive
same,outcome,[7],inactive
same,outcome,[8],inactive
same,AC50,[10],39 µM (active)
same,outcome,[12],inactive
same,outcome,[13],inactive
same,outcome,[14],inactive
same,outcome,[15],inactive
OCC(O)CO,outcome,[16],inactive
same,outcome,[1],inactive
same,outcome,[2],inactive
same,outcome,[19],inactive
same,outcome,[17],inactive
same,outcome,[18],inactive
same,outcome,[5],inactive
same,outcome,[6],inactive
same,outcome,[7],inactive
same,outcome,[8],inactive
same,outcome,[9],inactive
same,outcome,[10],inactive
same,outcome,[11],inactive
same,outcome,[12],inactive
